Data on 20 compounds can be found in PubChem BioAssay (EPA / NIEHS).

The nature of test [1]: UKN2_HCS_IMR90_cell_viability: Viability Assessment in the University of Konstanz (UKN) Leist Lab Neural Crest Cell Migration Assay in human induced IMR90 Pluripotent Stem Cells (UKN2) (AID 2284233).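 Also: viability of neural crest cells differentiated from IMR90 iPSC measured by calcein-AM fluorescence imaging; cells exposed to compound for 24 h after a 24 h migration phase.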 In a few lines:
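cMINC format, iPSC-derived neural crest (IMR90); 24 h migration (EGF/FGF, N2-S), then 24 h toxicant. Calcein-AM/H-33342 stain 30 min; fluorescence intensity by HCS; DMSO-normalised, bidirectional fitting.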

The nature of test [2]: CCTE_Mundy_HCI_Cortical_NOG_NeuronCount: CCTE's Neurite Outgrowth Assay in rat cortical cells for Neuron Count, Mundy Lab (AID 2284236; active = hit-call score of the fitted dose curve at least 0.9, where 1 is the maximum;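 also: neurons counted by imaging betaIII-tubulin and Hoechst stained cortical cells; cells exposed to compound for about 48 hours before fixation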). In a few lines: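 Read-out: neuron number by high-content imaging of betaIII-tubulin (Alexa Fluor-488) and Hoechst-labelled rat primary cortical cells.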
Test [3] is described as follows: CCTE_Mundy_HCI_Cortical_NOG_BPCount: CCTE's Neurite Outgrowth Assay in rat cortical cells for Branch Point Count, Mundy Lab (AID 2284237).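 As to AC50: branch points counted about two days after chemical exposure.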 The method, boiled down: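 Measured 50.33 h after dosing, this morphology endpoint uses rat primary cortical cultures labelled for betaIII-tubulin. Branch points are quantified by high-content imaging, with DMSO as negative control and baseline.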

A short description of test [4]: CCTE_Mundy_HCI_hNP1_Casp3_7: CCTE's Caspase-Glo 3/7 Assay in human neuroprogenitor cells for Apoptosis, Mundy Lab (AID 2284240). In a few lines: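 Neuroepithelial-lineage stem cells from WA09 embryonic cells were treated with chemicals after 40–44 h of culture. Twenty-four hours later, caspase-3/7 activation was detected luminescently after a 30 min room-temperature reagent step, with DMSO as baseline.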

Test [5] can be described thus: CCTE_Mundy_HCI_hNP1_CellTiter: CCTE's Cell Titer-Glo 2 Assay in human neuroprogenitor cells for Viability, Mundy Lab (AID 2284241; active = hit-call score of the fitted dose curve at least 0.9, where 1 is the maximum;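 as to AC50: a hit is a drop in ATP luminescence versus DMSO meaning reduced viability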). In a few lines: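 Measures ATP content in human neural progenitors derived from WA09 embryonic cells. Read-out at 26.5 hours after dosing, with DMSO serving as the negative control and baseline.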
(ATP-based viability assays read luminescence as a measure of living cells.)

Test [6] can be described thus: CCTE_Mundy_HCI_Cortical_Synap_Neur_Matur_NeuronCount: CCTE's Synaptogenesis and Neurite Maturation Assay in rat cortical cells for Neuron Count, Mundy Lab (AID 2284242; active = hit-call score of the fitted dose curve at least 0.9, where 1 is the maximum;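 as to AC50: neuron number from Hoechst nuclei and MAP2 staining by high-content imaging; hits reduce neuron count versus DMSO baseline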). In a few lines:
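Cortical cells from rat are plated, treated with AraC at DIV 5, and exposed to test chemicals with a media change at DIV 7. At DIV 12 they are fixed and immunostained (MAP2, synaptophysin), and imaged neuron counts are compared against DMSO controls.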

Test [7] in a line: TAMU_HCS_1.5hr_SingleDonor1434_Cytotoxicity: Cytotoxicity Assessment using High-content Screening (HCS) Fluorescent Imaging for the Texas A&M University (TAMU) 1.5-hr Human Induced Pluripotent Stem Cell (iPSC)-derived Cardiotoxicity Assay (AID 2284234; active = hit-call score of the fitted dose curve at least 0.9, where 1 is the maximum). In a few lines:
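Nuclear counts from Hoechst 33342 imaging define cytotoxicity here, with EC10 (10% cell-count loss relative to DMSO) as point of departure. iPSC cardiomyocytes received 0.2-100 uM test chemical in 0.5% DMSO for 1.5 h at 37 C.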

The nature of test [8]: TAMU_PeakParms_SingleDonor1434_QT: Texas A&M University (TAMU) 1.5-hr Human Induced Pluripotent Stem Cell (iPSC)-derived Cardiomyocytes Calcium (Ca+2) Flux Assay for Cardiotoxicity: QT (decay-rise ratio) (AID 2284235; active = hit-call score of the fitted dose curve at least 0.9, where 1 is the maximum). The method, boiled down:
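Decay/rise ratio of calcium-flux fluorescence scored after 90 min exposure (37C) of donor 1434 iPSC cardiomyocytes to 0.2–100 uM (0.5% DMSO). Beat-cessation and severe-notch points removed; POD is EC05, a 5% rise over DMSO.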

Read-out in test [9]: Interleukin 6 (IL6), IL6 (gene 3569)
Put plainly: BSK_BT_xIL6: BioMAP Diversity Plus: BT Assay for Interleukin 6 (IL6) Biomarker Activity (AID 2284228). The following applies: primary human B cells with PBMC. In a few lines: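 Human B cell plus PBMC co-culture exposed to test chemical for 24 h; secreted IL-6 quantified by Luminex xMAP bead assay. Activity fitted in the positive direction against DMSO as negative control and baseline.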

Read-out in test [10]: Interleukin 17A (IL17A), IL17A (gene 3605)
Put plainly: BSK_BT_xIL17A: BioMAP Diversity Plus: BT Assay for Interleukin 17A (IL17A) Biomarker Activity (AID 2284229). The following applies: primary human B cells with PBMC. The method, boiled down:
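B cells co-cultured with PBMC were exposed to test chemicals, and secreted IL-17A was quantified 24 h after dosing by Luminex xMAP bead immunoassay. Activity was fitted in the gain direction against DMSO as baseline.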

Read-out in test [11]: Tumor necrosis factor (Homo sapiens) (UniProt P01375)
Put plainly: BSK_BT_xTNFa: BioMAP Diversity Plus: BT Assay for Tumor necrosis factor alpha (TNF-alpha) Biomarker Activity (AID 2284230). The following applies: primary human B cells with PBMC. The method, boiled down:
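Human primary co-culture of B cells and peripheral blood mononuclear cells; TNF-alpha in supernatant, 24 h post-dose, Luminex multiplex; DMSO = baseline.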

Read-out in test [12]: Vascular cell adhesion molecule 1 (VCAM1), VCAM1 (gene 7412)
Put plainly: BSK_MyoF_VCAM1: BioMAP Diversity Plus: MyoF Assay for Vascular cell adhesion molecule 1 (VCAM1) Biomarker Activity (AID 2284231). The settings on record: primary human lung fibroblasts. The method, boiled down: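 Primary human lung fibroblasts were dosed with test chemical for 24 h, then cell-surface VCAM-1 was measured by ELISA. Activity was fitted in the positive direction against DMSO as negative control and baseline.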

Read-out in test [13]: Collagen I, COL1A1 (gene 1277)
Put plainly: BSK_MyoF_CollagenI: BioMAP Diversity Plus: MyoF Assay for Collagen I Biomarker Activity (AID 2284238). The following applies: primary human lung fibroblasts. In a few lines:
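Human lung fibroblasts were exposed to test chemical for 24 h, then Collagen I was quantified by ELISA. Activity was fitted in the increasing direction against DMSO as the negative control and baseline.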

Read-out in test [14]: Collagen III, COL3A1 (gene 1281)
Put plainly: BSK_MyoF_CollagenIII: BioMAP Diversity Plus: MyoF Assay for Collagen III Biomarker Activity (AID 2284239). The settings on record: primary human lung fibroblasts. The method, boiled down: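 Human lung fibroblasts were dosed with chemicals and, 24 hours later, collagen III was measured by ELISA. Activity was fitted in the positive direction against the DMSO negative-control baseline.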

Read-out in test [15]: Interleukin 17F (IL17F), IL17F (gene 112744)
Put plainly: BSK_BT_xIL17F: BioMAP Diversity Plus: BT Assay for Interleukin 17F (IL17F) Biomarker Activity (AID 2284243). The settings on record: primary human B cells with PBMC. In a few lines:
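B cell/PBMC co-culture (human primary), 24 h compound exposure; sIL-17F by Luminex xMAP; gain-of-signal fit vs DMSO baseline.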

Read-out in test [16]: Actin alpha 1 (ACTA1), ACTA1 (gene 58)
Put plainly: BSK_MyoF_ACTA1: BioMAP Diversity Plus: MyoF Assay for Actin alpha 1 (ACTA1) Biomarker Activity (AID 2284244). The settings on record: primary human lung fibroblasts. In a few lines:
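Cells were exposed to chemical for 24 h before a-SMA levels were quantified by ELISA in human lung fibroblasts. Increases were fitted against DMSO as negative control; parallel SRB staining (0.1% after 10% TCA fixation, 560 nm) assessed cytotoxicity.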

Read-out in test [17]: Interleukin 2 (IL2), IL2 (gene 3558)
Put plainly: BSK_BT_xIL2: BioMAP Diversity Plus: BT Assay for Interleukin 2 (IL2) Biomarker Activity (AID 2284245). The following applies: primary human B cells with PBMC. In a few lines:
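The BT system combines human B cells with peripheral blood mononuclear cells. Twenty-four hours after chemical dosing, secreted IL-2 was measured with xMAP bead technology, and responses were analyzed as increases over DMSO controls.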

Read-out in test [18]: Basic fibroblast growth factor (bFGF), FGF2 (gene 2247)
Put plainly: BSK_MyoF_bFGF: BioMAP Diversity Plus: MyoF Assay for Basic fibroblast growth factor (bFGF) Biomarker Activity (AID 2284246). The following applies: primary human lung fibroblasts. In a few lines: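 Chemicals are added to human lung fibroblast cultures and incubated 24 h. bFGF is then measured by ELISA, while parallel cultures receive SRB staining for total protein as a cytotoxicity check. Data are fitted upward against DMSO.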

Read-out in test [19]: Collagen IV, COL4A1 (gene 1282)
Put plainly: BSK_MyoF_CollagenIV: BioMAP Diversity Plus: MyoF Assay for Collagen IV Biomarker Activity (AID 2284247). The settings on record: primary human lung fibroblasts. In a few lines:
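Human lung fibroblast system, 24 h chemical exposure. Endpoint: Collagen IV by ELISA, upward fit vs DMSO.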

The nature of test [20]: UKN4_HCS_LUHMES_cell_viability: Viability Assessment in the University of Konstanz (UKN) Leist Lab Neurite Outgrowth Assay in human LUHMES cells (UKN4) (AID 2284232). The method, boiled down:
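Cells switched to differentiation medium at day 0, replated on day 2 in medium lacking cAMP and GDNF, and compound-treated once attached. Live staining began 23.5 h later, imaging followed at 24 h.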

The term AC50 denotes the concentration giving half of the maximal activity seen.

Inconclusive results are not listed. More than one record can exist for a structure, and the calls need not agree. The source made the active and inactive calls. The calls were made as follows, unless noted: active = hit-call score of the fitted dose curve at least 0.9, where 1 is the maximum; inactive = score below 0.9.

Sequence of Tumor necrosis factor (Homo sapiens) (P01375 whole entry, looked up): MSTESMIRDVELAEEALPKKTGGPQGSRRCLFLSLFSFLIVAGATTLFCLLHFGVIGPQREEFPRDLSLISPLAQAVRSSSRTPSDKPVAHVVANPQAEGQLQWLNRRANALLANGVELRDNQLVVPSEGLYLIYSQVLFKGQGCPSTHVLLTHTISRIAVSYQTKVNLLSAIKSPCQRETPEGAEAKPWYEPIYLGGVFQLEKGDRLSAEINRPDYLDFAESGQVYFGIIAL

For `Cc1c(COC(=O)[C@@H]2[C@H](/C=C(\Cl)C(F)(F)F)C2(C)C)cccc1-c1ccccc1`, the result in test [1] was inactive. Moreover, the AC50 was 21.2 µM (active) in test [2]; 25.9 µM (active) in test [3]; 10.3 µM (active) in [4]; 9.1 µM (active) in [5]; 2.95 µM (active) in [6].

Turning to `O=C1C2CC=CCC2C(=O)N1SC(Cl)(Cl)Cl` (configuration not stated), the AC50 in [7] is 84.7 µM (active). Further, in [8], the result was inactive.

For `CNC(=O)Oc1cccc2ccccc12`, the compound was called inactive in test [7], in [3], in test [4] and in [5]. Besides, the AC50 in test [6] is 22.9 µM (active).

Regarding `CC(C)(C)C(=O)C(Oc1ccc(Cl)cc1)n1cncn1` (configuration not stated), the outcome in test [1], in [2], in [4] and in test [5] was inactive. Besides, the figures for the AC50 in test [3] and in [6] were 33.2 µM (active) and 11 µM (active), respectively.

For `COCC(C)N(C(=O)CCl)c1c(C)csc1C` (configuration not stated), the outcome in test [9], in [11], in [17], in [18] and in [19] was inactive. The AC50 was 20 µM (active) in [10]; 20 µM (active) in test [12]; 17.3 µM (active) in test [13]; 26.2 µM (active) in test [14]; 23.8 µM (active) in test [15]; 30.9 µM (active) in test [16].

`COC(=O)N(C(=O)N1CO[C@@]2(C(=O)OC)Cc3cc(Cl)ccc3C2=N1)c1ccc(OC(F)(F)F)cc1`: in test [1], the AC50 was 33.1 µM (active). Further, the compound was called inactive in test [3], in [4] and in [5].

Consider `C=C(C)CN(CC)c1c([N+](=O)[O-])cc(C(F)(F)F)cc1[N+](=O)[O-]`, for which the AC50 in test [1] was 121 µM (active); in test [2] it was 50 µM (active); in test [3], 50 µM (active); in test [4], 77.5 µM (active); in test [5], 31.5 µM (active); in test [6] it was 8.46 µM (active).

In the case of `CCOP(=O)(OCC)Oc1nc(Cl)c(Cl)cc1Cl`, the figures for the AC50 in [20], in [1] and in [4] were 65.1 µM (active), 3.19 µM (active) and 50 µM (active), respectively. Moreover, the compound was classed as inactive in test [2], in test [3], in test [4], in [5] and in test [6].

For the compound `CC1(C)C(C=C(Cl)Cl)C1C(=O)OC(C#N)c1cccc(Oc2ccccc2)c1` (configuration not stated), the result in [3], in test [4], in test [5] and in test [6] was inactive.

For the compound `O=C(Nc1ccccc1-c1ccc(Cl)cc1)c1cccnc1Cl`, the call in test [1], in test [2], in test [3], in test [4] and in test [5] was inactive.

Regarding `CCN(CC)c1nc(C)cc(OP(=S)(OC)OC)n1`, the AC50 in [2] was 80.8 µM (active); in test [3] it was 90.6 µM (active); in [4] it was 75.1 µM (active); in [5] it was 71.4 µM (active); in [6], 9.92 µM (active).

As for `COP(=O)(OC)O/C(C)=C/C(=O)N(C)C`, the outcome in test [3], in [4] and in test [6] was inactive.

On to `N#CN=C1SCCN1Cc1ccc(Cl)nc1`, for which the compound was classed as inactive in test [3], in test [4] and in test [5].

`COP(=S)(OC)SCn1nnc2ccccc2c1=O`: the call in test [20], in [2], in test [3], in [4] and in [5] was inactive. Also, the AC50 in test [1] was 32.2 µM (active).

In the case of `CN/C(=N\[N+](=O)[O-])NCc1cnc(Cl)s1`, the outcome in test [2], in [3], in [4] and in [5] was inactive.

Take `CS(=O)(=O)c1ccc(C(=O)C2C(=O)CCCC2=O)c([N+](=O)[O-])c1`: the compound was called inactive in [1], in test [3], in test [4] and in test [5].

As to `CCNC(=O)NC(=O)C(C#N)=NOC`, the call in test [2], in test [3], in [4] and in test [5] was inactive.

With `CO/N=C(/C1=NOCCO1)c1ccccc1Oc1ncnc(Oc2ccccc2Cl)c1F`, the compound was called inactive in test [1]. The AC50 in test [2] was 10.9 µM (active); in test [3], 2.55 µM (active); in test [4] it was 90 µM (active); in test [6], 1.52 µM (active).

On to `CCSC(=O)N1CCCCCC1`, for which the compound was called inactive in [1], in test [2], in test [3], in test [4], in test [5] and in [6].

Take `CS(=O)(=O)c1cc(C(F)(F)F)ccc1C(=O)c1cnoc1C1CC1`: the compound was classed as inactive in test [1], in test [3], in test [4] and in [5]. Besides, in test [2], the AC50 is 9.92 µM (active).
